# What was measured:
# Assay in all cases: DAPPL (digital affinity profiling via proximity ligation, sequencing); 10 mM Tris-HCl pH 7.5, 50 mM NaCl, 1 mM DTT, 4% glycerol, room temperature, 30 min; GST-TFs on glutathione beads, 16-mer random dsDNA library, 0.1% formaldehyde crosslink after washing; high values mean tight binding
# FLI1 = target: T1, FLI1 (Homo sapiens, UniProt Q01543 1-452); details: protein: recombinant; tags: N-terminal GST; dsDNA, one strand shown
# T1 sequence: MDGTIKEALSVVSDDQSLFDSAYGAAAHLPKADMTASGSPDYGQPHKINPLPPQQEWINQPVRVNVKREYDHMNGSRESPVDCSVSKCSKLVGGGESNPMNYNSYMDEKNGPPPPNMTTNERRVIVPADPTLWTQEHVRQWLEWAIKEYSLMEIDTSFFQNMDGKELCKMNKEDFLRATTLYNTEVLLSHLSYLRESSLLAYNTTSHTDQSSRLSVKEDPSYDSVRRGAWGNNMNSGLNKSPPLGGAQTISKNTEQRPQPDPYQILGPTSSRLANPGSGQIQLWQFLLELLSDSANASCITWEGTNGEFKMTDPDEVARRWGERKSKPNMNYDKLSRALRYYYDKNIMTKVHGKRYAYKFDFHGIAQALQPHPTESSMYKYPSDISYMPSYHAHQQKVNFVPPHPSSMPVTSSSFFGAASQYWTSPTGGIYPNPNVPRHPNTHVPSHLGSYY
# Method in brief: (§1)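 In yeast, human transcription factors were expressed with a GST fusion, then pulled down on glutathione beads and given DNA barcodes. Pooled with a tag-only sample, they were exposed to 200 nmole of a 16-mer random double-stranded DNA library (Tris/NaCl/DTT/glycerol buffer, room temperature, 30 min), washed, crosslinked with 0.1% formaldehyde, proximity-ligated using BsaI/T4 ligase for 1 h at 37 °C, PCR-amplified and read on an Illumina NextSeq500. Each hexamer's frequency of reads for a factor, divided by the matching frequency for the tag-only sample, gives the binding signal.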
# ELK1 = target: T2, ELK1 (Homo sapiens, UniProt P19419 1-428); details: protein: recombinant; tags: N-terminal GST; dsDNA, one strand shown
# T2 sequence: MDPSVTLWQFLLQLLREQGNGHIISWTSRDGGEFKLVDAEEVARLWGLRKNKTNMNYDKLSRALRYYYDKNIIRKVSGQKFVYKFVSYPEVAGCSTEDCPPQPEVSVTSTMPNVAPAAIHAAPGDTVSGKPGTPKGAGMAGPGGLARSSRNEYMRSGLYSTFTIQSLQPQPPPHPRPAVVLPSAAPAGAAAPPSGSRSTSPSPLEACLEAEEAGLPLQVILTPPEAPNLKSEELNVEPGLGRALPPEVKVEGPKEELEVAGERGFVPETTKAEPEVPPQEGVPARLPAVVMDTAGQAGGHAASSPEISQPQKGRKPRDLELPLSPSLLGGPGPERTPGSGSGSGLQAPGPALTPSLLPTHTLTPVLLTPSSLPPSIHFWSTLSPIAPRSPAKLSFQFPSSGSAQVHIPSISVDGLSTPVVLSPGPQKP
# Method in brief: as §1
# GABPA = target: T3, GABPA (Homo sapiens, UniProt Q06546 1-454); details: protein: recombinant; tags: N-terminal GST; dsDNA, one strand shown
# T3 sequence: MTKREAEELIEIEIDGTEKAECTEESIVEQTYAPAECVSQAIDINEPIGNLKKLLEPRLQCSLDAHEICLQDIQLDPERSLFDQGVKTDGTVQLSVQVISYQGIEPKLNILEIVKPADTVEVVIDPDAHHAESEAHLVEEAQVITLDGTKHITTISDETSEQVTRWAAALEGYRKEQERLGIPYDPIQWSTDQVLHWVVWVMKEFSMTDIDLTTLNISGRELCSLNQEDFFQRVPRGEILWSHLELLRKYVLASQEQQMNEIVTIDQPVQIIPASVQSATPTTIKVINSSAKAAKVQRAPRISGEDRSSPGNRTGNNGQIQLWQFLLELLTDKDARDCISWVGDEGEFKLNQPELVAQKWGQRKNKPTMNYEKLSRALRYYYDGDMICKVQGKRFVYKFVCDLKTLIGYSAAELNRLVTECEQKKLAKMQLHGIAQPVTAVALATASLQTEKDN
# Method in brief: as §1
# ERG = target: T4, ERG (Homo sapiens, UniProt P11308 1-479); details: protein: recombinant; tags: N-terminal GST; dsDNA, one strand shown
# T4 sequence: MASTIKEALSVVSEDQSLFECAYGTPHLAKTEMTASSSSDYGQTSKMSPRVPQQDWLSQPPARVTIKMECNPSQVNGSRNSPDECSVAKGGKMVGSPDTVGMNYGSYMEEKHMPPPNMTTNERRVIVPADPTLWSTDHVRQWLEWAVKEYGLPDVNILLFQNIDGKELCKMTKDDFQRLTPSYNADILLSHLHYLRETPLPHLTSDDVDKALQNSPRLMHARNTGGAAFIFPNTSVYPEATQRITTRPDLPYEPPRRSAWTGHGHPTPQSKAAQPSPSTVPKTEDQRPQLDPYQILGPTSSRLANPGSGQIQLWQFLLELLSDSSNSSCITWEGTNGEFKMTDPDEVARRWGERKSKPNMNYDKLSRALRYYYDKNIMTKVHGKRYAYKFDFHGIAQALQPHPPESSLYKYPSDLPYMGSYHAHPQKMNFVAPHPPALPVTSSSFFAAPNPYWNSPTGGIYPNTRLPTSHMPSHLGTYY
# Method in brief: as §1
# ELF1 = ELF1 (Homo sapiens, UniProt P32519 1-619); details: protein: recombinant; tags: N-terminal GST; dsDNA, one strand shown
# Sequence of ELF1 (P32519 whole entry): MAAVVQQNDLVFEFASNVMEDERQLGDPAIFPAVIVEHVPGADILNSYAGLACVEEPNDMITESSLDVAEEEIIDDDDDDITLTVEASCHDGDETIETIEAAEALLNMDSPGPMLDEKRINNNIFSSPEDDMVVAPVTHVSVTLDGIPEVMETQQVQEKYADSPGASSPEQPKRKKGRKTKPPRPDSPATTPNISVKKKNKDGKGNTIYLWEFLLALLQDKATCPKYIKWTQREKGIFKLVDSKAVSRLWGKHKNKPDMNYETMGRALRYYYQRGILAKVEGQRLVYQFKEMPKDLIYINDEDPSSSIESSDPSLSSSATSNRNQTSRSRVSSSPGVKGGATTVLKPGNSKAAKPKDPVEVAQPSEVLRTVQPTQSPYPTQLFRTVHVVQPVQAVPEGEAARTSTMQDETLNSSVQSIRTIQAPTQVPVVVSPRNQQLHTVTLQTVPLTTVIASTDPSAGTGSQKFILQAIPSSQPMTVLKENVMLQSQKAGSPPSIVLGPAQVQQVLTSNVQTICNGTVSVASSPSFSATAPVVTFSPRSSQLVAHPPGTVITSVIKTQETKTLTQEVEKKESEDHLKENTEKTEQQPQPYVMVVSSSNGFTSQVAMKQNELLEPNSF
# Method in brief: as §1
# EHF = target: T5, EHF (Homo sapiens, UniProt Q9NZC4 1-300); details: protein: recombinant; tags: N-terminal GST; dsDNA, one strand shown
# T5 sequence: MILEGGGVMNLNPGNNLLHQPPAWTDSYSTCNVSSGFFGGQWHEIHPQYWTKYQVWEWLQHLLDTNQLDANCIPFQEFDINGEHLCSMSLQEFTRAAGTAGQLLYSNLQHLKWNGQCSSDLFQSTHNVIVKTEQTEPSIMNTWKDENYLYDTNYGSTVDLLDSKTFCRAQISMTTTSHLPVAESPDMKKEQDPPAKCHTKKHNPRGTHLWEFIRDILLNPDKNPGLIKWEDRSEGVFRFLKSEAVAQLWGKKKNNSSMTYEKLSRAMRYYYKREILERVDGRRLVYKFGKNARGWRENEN
# Method in brief: as §1
# SPI1 = SPI1 (Homo sapiens, UniProt P17947 1-270); details: protein: recombinant; tags: N-terminal GST; dsDNA, one strand shown
# Method in brief: as §1
# SPIB = SPIB (Homo sapiens, UniProt Q01892 1-262); details: protein: recombinant; tags: N-terminal GST; dsDNA, one strand shown
# Sequence of SPIB (Q01892 whole entry): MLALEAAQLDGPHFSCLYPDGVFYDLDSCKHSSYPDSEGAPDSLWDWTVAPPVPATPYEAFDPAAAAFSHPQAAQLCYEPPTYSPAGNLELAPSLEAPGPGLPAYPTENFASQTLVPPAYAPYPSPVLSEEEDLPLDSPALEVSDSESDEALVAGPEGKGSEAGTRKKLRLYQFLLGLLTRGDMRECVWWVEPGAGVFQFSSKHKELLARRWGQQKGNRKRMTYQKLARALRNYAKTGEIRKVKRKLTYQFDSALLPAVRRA
# Method in brief: as §1
# ELK3 = target: T6, ELK3 (Homo sapiens, UniProt P41970 1-407); details: protein: recombinant; tags: N-terminal GST; dsDNA, one strand shown
# T6 sequence: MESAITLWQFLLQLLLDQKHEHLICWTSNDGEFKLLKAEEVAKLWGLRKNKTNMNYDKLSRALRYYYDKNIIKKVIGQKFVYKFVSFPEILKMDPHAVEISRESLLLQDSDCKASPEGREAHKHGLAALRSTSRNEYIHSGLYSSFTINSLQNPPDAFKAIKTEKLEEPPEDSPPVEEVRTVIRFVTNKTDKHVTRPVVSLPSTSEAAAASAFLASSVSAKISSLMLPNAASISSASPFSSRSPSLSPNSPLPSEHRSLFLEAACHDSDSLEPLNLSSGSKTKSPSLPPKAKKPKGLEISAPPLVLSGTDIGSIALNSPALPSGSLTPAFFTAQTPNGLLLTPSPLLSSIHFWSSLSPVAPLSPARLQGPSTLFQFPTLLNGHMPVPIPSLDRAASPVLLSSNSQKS
# Method in brief: as §1
# FEV = target: T7, FEV (Homo sapiens, UniProt Q99581 1-238); details: protein: recombinant; tags: N-terminal GST; dsDNA, one strand shown
# T7 sequence: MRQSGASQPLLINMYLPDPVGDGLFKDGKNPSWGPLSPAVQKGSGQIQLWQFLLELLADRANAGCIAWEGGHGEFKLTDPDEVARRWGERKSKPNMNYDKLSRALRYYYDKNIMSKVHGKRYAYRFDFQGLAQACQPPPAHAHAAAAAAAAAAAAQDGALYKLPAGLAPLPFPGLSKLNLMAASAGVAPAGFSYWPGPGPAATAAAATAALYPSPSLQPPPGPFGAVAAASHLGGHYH
# Method in brief: as §1
# ETV5 = ETV5 (Homo sapiens, UniProt P41161 1-510); details: protein: recombinant; tags: N-terminal GST; dsDNA, one strand shown
# Sequence of ETV5 (P41161 whole entry): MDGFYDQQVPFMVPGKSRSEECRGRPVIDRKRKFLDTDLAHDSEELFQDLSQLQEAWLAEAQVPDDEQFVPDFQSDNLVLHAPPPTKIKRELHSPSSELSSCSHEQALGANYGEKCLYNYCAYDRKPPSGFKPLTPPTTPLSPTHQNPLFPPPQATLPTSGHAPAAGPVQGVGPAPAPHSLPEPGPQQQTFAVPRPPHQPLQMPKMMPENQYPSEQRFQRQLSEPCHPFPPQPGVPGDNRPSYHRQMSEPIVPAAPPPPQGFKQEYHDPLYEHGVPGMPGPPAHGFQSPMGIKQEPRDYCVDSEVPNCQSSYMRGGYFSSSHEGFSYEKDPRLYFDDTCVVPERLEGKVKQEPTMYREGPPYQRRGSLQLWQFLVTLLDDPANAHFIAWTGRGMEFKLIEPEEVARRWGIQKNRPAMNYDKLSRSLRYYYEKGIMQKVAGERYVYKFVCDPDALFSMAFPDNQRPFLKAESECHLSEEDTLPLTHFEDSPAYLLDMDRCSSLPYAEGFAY
# Method in brief: as §1
# HSF1 = HSF1 (Homo sapiens, UniProt Q00613 1-529); details: protein: recombinant; tags: N-terminal GST; chain copies: 3; dsDNA, one strand shown
# Sequence of HSF1 (Q00613 whole entry): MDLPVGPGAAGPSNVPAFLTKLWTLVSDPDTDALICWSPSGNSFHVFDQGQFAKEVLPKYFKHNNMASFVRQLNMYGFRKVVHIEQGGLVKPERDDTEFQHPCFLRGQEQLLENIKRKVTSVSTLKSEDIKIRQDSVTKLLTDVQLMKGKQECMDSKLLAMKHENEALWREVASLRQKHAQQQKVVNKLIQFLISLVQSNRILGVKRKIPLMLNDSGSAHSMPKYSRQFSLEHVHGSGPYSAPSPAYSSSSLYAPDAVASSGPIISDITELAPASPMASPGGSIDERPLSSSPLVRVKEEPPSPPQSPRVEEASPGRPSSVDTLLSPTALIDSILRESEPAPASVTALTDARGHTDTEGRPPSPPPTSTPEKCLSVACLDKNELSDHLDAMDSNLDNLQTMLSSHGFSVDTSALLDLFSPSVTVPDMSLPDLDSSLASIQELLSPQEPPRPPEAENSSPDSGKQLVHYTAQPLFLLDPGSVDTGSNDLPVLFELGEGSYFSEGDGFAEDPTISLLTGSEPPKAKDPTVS
# Method in brief: as §1
# SPIC = target: T8, SPIC (Homo sapiens, UniProt Q8N5J4 1-248); details: protein: recombinant; tags: N-terminal GST; dsDNA, one strand shown
# T8 sequence: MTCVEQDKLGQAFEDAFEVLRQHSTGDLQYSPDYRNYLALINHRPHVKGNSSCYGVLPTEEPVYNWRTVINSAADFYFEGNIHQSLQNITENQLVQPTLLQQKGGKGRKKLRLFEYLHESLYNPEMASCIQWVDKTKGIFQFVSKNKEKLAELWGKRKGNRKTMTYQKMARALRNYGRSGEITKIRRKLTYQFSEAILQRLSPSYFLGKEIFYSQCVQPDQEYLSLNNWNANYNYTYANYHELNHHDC
# Method in brief: as §1
# ELF4 = ELF4 (Homo sapiens, UniProt Q99607 1-663); details: protein: recombinant; tags: N-terminal GST; dsDNA, one strand shown
# Sequence of ELF4 (Q99607 whole entry): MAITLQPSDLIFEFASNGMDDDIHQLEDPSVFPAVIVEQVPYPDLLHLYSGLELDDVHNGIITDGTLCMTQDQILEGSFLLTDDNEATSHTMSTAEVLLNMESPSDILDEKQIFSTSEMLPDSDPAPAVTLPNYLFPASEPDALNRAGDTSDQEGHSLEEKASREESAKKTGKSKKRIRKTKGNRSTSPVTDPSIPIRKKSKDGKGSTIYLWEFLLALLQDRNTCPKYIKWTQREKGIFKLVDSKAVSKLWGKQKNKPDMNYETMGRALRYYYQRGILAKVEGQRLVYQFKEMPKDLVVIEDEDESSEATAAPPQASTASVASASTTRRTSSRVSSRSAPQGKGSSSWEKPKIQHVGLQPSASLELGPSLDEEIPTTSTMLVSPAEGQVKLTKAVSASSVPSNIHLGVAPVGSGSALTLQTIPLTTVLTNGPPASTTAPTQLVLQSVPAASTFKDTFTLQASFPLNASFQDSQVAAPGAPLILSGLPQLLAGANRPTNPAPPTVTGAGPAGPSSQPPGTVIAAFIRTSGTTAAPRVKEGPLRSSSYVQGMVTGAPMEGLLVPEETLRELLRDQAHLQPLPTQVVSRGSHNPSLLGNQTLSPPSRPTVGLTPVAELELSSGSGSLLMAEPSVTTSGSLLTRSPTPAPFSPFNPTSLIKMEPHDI
# Method in brief: as §1
# ELK4 = target: T9, ELK4 (Homo sapiens, UniProt P28324-2 1-405); details: protein: recombinant; tags: N-terminal GST; dsDNA, one strand shown
# T9 sequence: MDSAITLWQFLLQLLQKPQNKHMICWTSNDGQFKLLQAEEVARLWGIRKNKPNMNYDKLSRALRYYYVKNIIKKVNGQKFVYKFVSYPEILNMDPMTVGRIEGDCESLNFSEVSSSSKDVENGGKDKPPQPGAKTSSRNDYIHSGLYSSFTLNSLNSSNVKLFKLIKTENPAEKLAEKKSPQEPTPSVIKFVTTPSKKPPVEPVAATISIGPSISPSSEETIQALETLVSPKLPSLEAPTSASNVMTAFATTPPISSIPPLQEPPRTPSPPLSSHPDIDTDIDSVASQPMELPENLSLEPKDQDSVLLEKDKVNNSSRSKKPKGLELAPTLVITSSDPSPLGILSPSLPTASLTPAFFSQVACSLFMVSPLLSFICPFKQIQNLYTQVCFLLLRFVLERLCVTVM
# Method in brief: as §1
# ETV2 = target: T10, ETV2 (Homo sapiens, UniProt O00321 1-342); details: protein: recombinant; tags: N-terminal GST; dsDNA, one strand shown
# T10 sequence: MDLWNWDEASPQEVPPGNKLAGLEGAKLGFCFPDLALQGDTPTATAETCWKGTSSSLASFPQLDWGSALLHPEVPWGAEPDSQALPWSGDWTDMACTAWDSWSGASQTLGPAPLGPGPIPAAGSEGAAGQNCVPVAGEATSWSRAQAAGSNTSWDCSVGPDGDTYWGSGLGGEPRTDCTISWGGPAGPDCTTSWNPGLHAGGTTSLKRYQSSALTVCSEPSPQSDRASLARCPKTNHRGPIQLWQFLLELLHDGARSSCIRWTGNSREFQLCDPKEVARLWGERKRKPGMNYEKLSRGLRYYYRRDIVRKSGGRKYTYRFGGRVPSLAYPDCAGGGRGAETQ
# Method in brief: as §1
# ELF3 = target: T11, ELF3 (Homo sapiens, UniProt P78545 1-371); details: protein: recombinant; tags: N-terminal GST; dsDNA, one strand shown
# T11 sequence: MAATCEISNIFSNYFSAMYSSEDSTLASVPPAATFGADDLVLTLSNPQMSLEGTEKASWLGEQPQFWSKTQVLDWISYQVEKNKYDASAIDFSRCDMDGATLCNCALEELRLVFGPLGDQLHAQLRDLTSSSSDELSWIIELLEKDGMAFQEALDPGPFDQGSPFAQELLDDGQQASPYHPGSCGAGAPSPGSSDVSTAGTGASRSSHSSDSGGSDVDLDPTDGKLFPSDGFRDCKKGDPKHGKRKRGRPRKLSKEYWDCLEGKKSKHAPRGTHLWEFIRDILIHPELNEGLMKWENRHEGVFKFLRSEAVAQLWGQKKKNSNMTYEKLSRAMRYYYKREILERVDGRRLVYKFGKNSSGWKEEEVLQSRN
# Method in brief: as §1
# CRX = CRX (Homo sapiens, UniProt O43186 1-299); details: protein: recombinant; tags: N-terminal GST; dsDNA, one strand shown
# Sequence of CRX (O43186 whole entry): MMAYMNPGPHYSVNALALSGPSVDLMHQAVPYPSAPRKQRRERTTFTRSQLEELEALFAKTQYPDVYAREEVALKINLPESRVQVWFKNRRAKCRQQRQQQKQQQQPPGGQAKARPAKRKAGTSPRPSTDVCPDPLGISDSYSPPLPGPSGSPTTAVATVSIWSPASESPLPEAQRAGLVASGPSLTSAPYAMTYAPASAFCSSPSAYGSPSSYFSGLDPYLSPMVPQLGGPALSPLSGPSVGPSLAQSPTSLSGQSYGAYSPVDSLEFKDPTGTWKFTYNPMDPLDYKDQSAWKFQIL
# Method in brief: as §1
# ETV1 = ETV1 (Homo sapiens, UniProt P50549 1-477); details: protein: recombinant; tags: N-terminal GST; dsDNA, one strand shown
# Sequence of ETV1 (P50549 whole entry): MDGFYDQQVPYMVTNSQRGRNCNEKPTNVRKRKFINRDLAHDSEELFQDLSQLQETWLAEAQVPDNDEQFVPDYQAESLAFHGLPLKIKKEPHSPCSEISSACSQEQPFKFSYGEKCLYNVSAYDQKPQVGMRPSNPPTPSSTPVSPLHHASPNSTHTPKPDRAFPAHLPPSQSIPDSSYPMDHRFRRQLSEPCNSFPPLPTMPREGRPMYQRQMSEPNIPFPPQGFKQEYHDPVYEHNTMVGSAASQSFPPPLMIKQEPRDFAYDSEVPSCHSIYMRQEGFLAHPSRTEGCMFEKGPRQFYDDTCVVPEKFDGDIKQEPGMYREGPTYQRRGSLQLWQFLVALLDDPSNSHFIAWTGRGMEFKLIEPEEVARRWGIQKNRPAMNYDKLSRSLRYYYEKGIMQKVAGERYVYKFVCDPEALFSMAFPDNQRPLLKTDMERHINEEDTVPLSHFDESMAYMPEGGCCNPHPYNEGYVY
# Method in brief: as §1
sequence,measurement,setting,value
TAGTAC,binding signal,FLI1,"1.11 fold enrichment (6-mer frequency, TF over GST control)"
same,binding signal,ELK1,"1.13 fold enrichment (6-mer frequency, TF over GST control)"
same,binding signal,GABPA,"1.22 fold enrichment (6-mer frequency, TF over GST control)"
same,binding signal,ERG,"1.24 fold enrichment (6-mer frequency, TF over GST control)"
same,binding signal,ELF1,"1.16 fold enrichment (6-mer frequency, TF over GST control)"
same,binding signal,EHF,"1.08 fold enrichment (6-mer frequency, TF over GST control)"
same,binding signal,SPI1,"1.07 fold enrichment (6-mer frequency, TF over GST control)"
same,binding signal,SPIB,"1.06 fold enrichment (6-mer frequency, TF over GST control)"
same,binding signal,ELK3,"1.12 fold enrichment (6-mer frequency, TF over GST control)"
same,binding signal,FEV,"1.16 fold enrichment (6-mer frequency, TF over GST control)"
same,binding signal,ETV5,"1.14 fold enrichment (6-mer frequency, TF over GST control)"
same,binding signal,HSF1,"1.25 fold enrichment (6-mer frequency, TF over GST control)"
same,binding signal,SPIC,"1.27 fold enrichment (6-mer frequency, TF over GST control)"
same,binding signal,ELF4,"1.15 fold enrichment (6-mer frequency, TF over GST control)"
same,binding signal,ELK4,"1.16 fold enrichment (6-mer frequency, TF over GST control)"
same,binding signal,ETV2,"1.06 fold enrichment (6-mer frequency, TF over GST control)"
same,binding signal,ELF3,"1.14 fold enrichment (6-mer frequency, TF over GST control)"
same,binding signal,CRX,"1.29 fold enrichment (6-mer frequency, TF over GST control)"
same,binding signal,ETV1,"1.14 fold enrichment (6-mer frequency, TF over GST control)"
